Each sequence was assayed on VDR homodimer (NR concentration 270 nM) (assay: PBM binding z-score (relative to random genomic background probes); higher = stronger binding; sequences stand for … in GC…GCGATTGACAGCGTAGAATGAAGG).
Outline: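 Ligand-free nuclear receptor dimers were bound for 1 h to custom Agilent 4×180K protein-binding microarrays. Detection used antibodies against each partner (one per run). Binding z-scores rest on regression-normalized fluorescence, with random background probes as the reference.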
CGTTCAAGGTCAAGGTCAGTGAAAGAGACTCGAA showed a PBM binding z-score of 3.59. Sequence ACTAGTTGGTCAGCCGAGGTCACACACAATTCGG has a PBM binding z-score of 4.04. Work on AGTCAAAGTTCACTAGATAACGTAAGATTCAGCT yielded a PBM binding z-score of 3.35. ACTCGGAGAACAAAGGTCAGAGCTACGCCAGTGA showed a PBM binding z-score of 0.553. Work on CCTAGGTGGTCAGGAGGTCACACACCGGATATGA yielded a PBM binding z-score of 2.85. Work on CCTTAAGGGTCACTGACAGGTTATAGCATTTGGA yielded a PBM binding z-score of 2.04. TCGAGTAGGTTACCAATGGGGCATTCCGCTTTCT was tested, and the PBM binding z-score was -0.741. For TCTTGTAGATCAACGGTTAAGAAAGCCGAAGCCT, the PBM binding z-score was -0.227. With CCGACTGGGGCAGAAAGGTTACCATACCATCCGG the PBM binding z-score was -0.314. GCTAGCAGGCCATTTGGGTTACTCAATGACGGGC was tested, and the PBM binding z-score was -0.276. Work on AGTCAAAGTTCATCTAGGGAACGTAAGATATGCT yielded a PBM binding z-score of 4.63. CAAACTAGGTCACCGGATGGTCAAAGTCCGCATG gave a PBM binding z-score of 1.1. CCTCGGAGGCCAGAAGGTCAGAGCTGTCCGCTTT gave a PBM binding z-score of -0.311. CTCGAAAGGTCGGTTGAGGTGAGTGTACGGATAA showed a PBM binding z-score of 1.29. TAGCCTAGGTCATGGTCCAGTATACCACGCGAAC was tested, and the PBM binding z-score was 0.777. CCTGCTAGGTCAATGGTCAGCTACAGCAGCTCGC was tested, and the PBM binding z-score was 0.15. TCGAGTACGTTAGGGGCATTCAGAATGGCGTCGA showed a PBM binding z-score of 5.05. TAGCCTAGGACATTGGGCCAGTATAGTACGCATC was tested, and the PBM binding z-score was -0.291. CCTTACGGGTCACAAGGTTATAGCACGACGAGCG was tested, and the PBM binding z-score was 1.54. GTAACGAGGGCAAGTTGATAGCAGAGTTTGATGG gave a PBM binding z-score of 2.23. For ACGTACGGGTCAACGAGGTTATAGCACGCGTATA, the PBM binding z-score was 3.93. TCAAACAGGTGAAGGTAACTCAGGTACGCAGTCG gave a PBM binding z-score of 0.467. CGAACTAGGTCAGAACTGGACAGTGAAGGATGAT showed a PBM binding z-score of 0.221. In the case of CCTACTGGTCCAAAGGTCATTGATTCCAATGCTC, the PBM binding z-score is reported as 2.58. In the case of CCGACTGGGGCAGAAAGGTTACCACACCATCCGG, the PBM binding z-score is reported as -0.223. CCTGCTAGGTCAATAGTCAGCTAAAGCAGCTCGC gave a PBM binding z-score of -0.379. GCTAGCTGGCCATTTGGGTCACTCAATGACGGGC was tested, and the PBM binding z-score was -0.66. In the case of TTACCAAGGGGAAGGTCGTTGATCCCTCTGTAGA, the PBM binding z-score is reported as 0.435. ACTATTAGTTGACTTAGGGCAACCCATACGACGC was tested, and the PBM binding z-score was 0.642. CAAACTAGGTCGCGAAAGGTCAAAGTCGAATGAC gave a PBM binding z-score of 3.37. For CCTAGCAGGCCAGTGTCACTCAAGCATTTCGCTT, the PBM binding z-score was -0.509. Sequence ACTTACGGGTCAACGAGGTTATAGGACGCGTATA has a PBM binding z-score of 3.27. With TCATATAGGTAAACAGGTGGAAGTCCGTAAGTTA the PBM binding z-score was 0.154. ATCGAAAGGTCGCGAGGTGAGTATACAGAAAGGC gave a PBM binding z-score of 0.971. CCCCGGAGGACAACAGGAGGTCAGAGCTGCCAGA showed a PBM binding z-score of 1.77. ACTTACGGGTCAACGAGGTTATAGTACGCGTATA gave a PBM binding z-score of 4.38. TCGAGTAGGTTACCATTGGGGCATTCAGCTTTCT gave a PBM binding z-score of -0.46. With CCTTGTTGGTCAAGGTCACACACGCTATAGGTAC the PBM binding z-score was 3.13. CCTACTGGGCCACGAAAGGTCATTTATTCAGTGA was tested, and the PBM binding z-score was 2.76. For TCTTGTAGATCAAGAGAGGTTAAGAAAGTGCGCT, the PBM binding z-score was 0.194.
